Source: PubChem (National Center for Advancing Translational Sciences (NCATS))
ASM inhibitor: blocks human secretory acid sphingomyelinase; placental ASM, HMU-PC fluorogenic substrate, 60 min; Potency, µM (top dose mostly 57.5 µM), for inactives: at the highest dose activity change, negative = inhibition, most hits filed as inhibitors; actives 0.006% (n = 340,000); further: potency means the concentration at half of the fitted maximal effect
Target sequence (P17405 47-631 limits assumed): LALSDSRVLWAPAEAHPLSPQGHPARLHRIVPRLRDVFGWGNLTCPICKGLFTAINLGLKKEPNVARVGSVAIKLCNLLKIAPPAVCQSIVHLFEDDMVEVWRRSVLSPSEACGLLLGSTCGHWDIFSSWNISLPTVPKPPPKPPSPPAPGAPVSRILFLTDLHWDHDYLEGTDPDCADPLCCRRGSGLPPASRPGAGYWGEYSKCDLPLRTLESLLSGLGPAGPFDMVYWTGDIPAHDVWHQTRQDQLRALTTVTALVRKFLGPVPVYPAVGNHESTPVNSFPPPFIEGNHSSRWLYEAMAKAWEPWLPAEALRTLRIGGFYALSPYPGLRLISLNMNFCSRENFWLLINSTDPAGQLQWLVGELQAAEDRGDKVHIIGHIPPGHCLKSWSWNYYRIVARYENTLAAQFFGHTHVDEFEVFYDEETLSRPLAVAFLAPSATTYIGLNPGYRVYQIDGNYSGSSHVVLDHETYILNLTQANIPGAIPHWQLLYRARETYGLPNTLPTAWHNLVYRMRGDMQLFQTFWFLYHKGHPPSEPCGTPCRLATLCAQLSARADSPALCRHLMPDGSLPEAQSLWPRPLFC
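qHTS format. ASM enzyme prepared from human placenta hydrolyses the fluorogenic substrate HMU-PC0 (9 uM final) over 60 min at 37 °C after a 10 min compound preincubation.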
HepG2 viability: kills HepG2 cells in TGF-b inhibitor counter-screen; Potency, µM (top dose mostly 46.1 µM), for the others: at the top dose activity change, negative = cytotoxicity, actives largely listed as cytotoxic; actives 0.76% (n = 410,000); AID 588856; HepG2 CAGA-GFP viability, ATP luminescence, 18 h; further: potency means the concentration at half of the fitted maximal effect
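CellTiter-Glo luminescence gave cytotoxicity after 18 hours at 37 degrees C. The cells were HepG2 CAGA-GFP in 1% FBS DMEM, stimulated with 500 pg/mL TGF-beta after compound addition. %Activity was normalised to no-cell wells (complete cell-killing) and DMSO (no toxicity), and curves were fitted and classified.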
DT40 TDP1 CPT: growth inhibition of DT40 Tdp1-/-;hTDP1 cells with camptothecin (screen for TDP1 inhibitors); AID 686979; Potency, µM (titrated, usually from 46.2 µM), for the others: top-dose activity change, negative = growth inhibition, actives largely listed as inhibitors; actives 12% (n = 420,000); chicken DT40 Tdp1-/-;hTDP1 cells + 20 nM CPT, ATP luminescence, 48 h; further: potency means the concentration at half of the fitted maximal effect; on the % scale 0 is the no-effect control and ±100 the full control effect; nearly all actives have a fitted effect of over 55% in size
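Chicken DT40 Tdp1-/- cells stably complemented with human TDP1 were seeded at 400 cells/well in medium containing 20 nM camptothecin, exposed to pin-transferred compounds, and grown at 37 °C for at least 48 hr. Viability was read as ATP luminescence.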
TGFb inhibitor: blocks TGF-b signaling; HepG2 CAGA-GFP TGF-b/SMAD3 reporter, GFP fluorescence, 18 h; TGF-beta stimulated, 500 pg/mL final; Potency, µM (series often up to 46.1 µM), for the others: top-dose activity, negative = inhibition, most hits filed as inhibitors; actives 1.2% (n = 410,000); AID 588855; further: potency means the concentration at half of the fitted maximal effect; on the % scale 0 is the no-effect control and ±100 the full control effect; nearly all actives have a fitted effect of over 65% in size
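Inhibition of TGF-beta-driven CAGA-GFP reporter expression in HEPG2 cells is measured by cellular GFP fluorescence after 18 h stimulation with 500 pg/mL recombinant TGF-beta in 1% FBS medium at 37 degrees C.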
IL-1B inflam inh: inhibitors of inflammasome signaling (IL-1 beta secretion) | actives 4.7% (n = 360,000) | activity change, % at 57.5 µM | AID 743279 | THP-1 LPS/ATP IL-1B secretion, AlphaLISA, 16 h; hits give low values; in the data active means activity change below about -50%; inconclusive means mostly about -30% to -49%; further: on the % scale 0 is the no-effect control and ±100 the full control effect
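THP-1 cells pretreated 1 hr with compounds (up to 57.5 uM final), then stimulated with LPS (250 ng/mL final) plus ATP (1.25 mM final); secreted IL-1B measured by AlphaLISA after 16 hr, decreased signal indicating inhibition.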
DT40 TDP1 no CPT: qHTS for Inhibitors of human tyrosyl-DNA phosphodiesterase 1 (TDP1): qHTS in cells in absence of CPT | DT40 Tdp1-/- hTDP1 cells, no CPT, ATP luminescence, 48 h | Potency, µM (titrated, usually from 46.2 µM), for the others: top-dose activity change, negative = growth inhibition, hits mostly inhibitors | actives 15% (n = 420,000); further: potency means the concentration at half of the fitted maximal effect; on the % scale 0 is the no-effect control and ±100 the full control effect; nearly all actives have a fitted effect of over 55% in size
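Seeded 400 DT40-hTDP1 cells/well (vehicle DMSO, no 20 nM CPT); pinned compounds; ≥48 hr at 37 °C; CellTiter-Glo luminescence as viability measure.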
Starred values were filed as active, the others as inactive; i = inactive; ? = inconclusive; nt = not tested or not shown; [ ] = another dose, or the depositor's remark. Shown are actives, neighbours in structure and some others; about 19% of the full set was active somewhere. Unless noted, the call rests on the fitted dose curve; in most records, active means well fitted curve in the direction sought with a large enough effect; inconclusive means small, poorly fitted or top-dose-only effect, or another doubt; inactive means no such curve, though single readings can be large; an effect the other way counts as inactive or inconclusive.

SMILES	ASM inhibitor	HepG2 viability	DT40 TDP1 CPT	TGFb inhibitor	IL-1B inflam inh	DT40 TDP1 no CPT
COC(=O)c1[nH]c2cc(OC)ccc2c1NC(=O)CCN1CCN(c2cccc(C)c2C)CC1	0%	-7%	?	?	-15	21µM*
CCN1CCN(CCCNC(=O)CCC(=O)N2CCOc3ccc(Cl)cc32)CC1	5%	1%	1%	2%	-15	8%
CN(c1ccccc1)S(=O)(=O)c1ccc(C(=O)Nc2ccncc2)cc1	-1%	35%	?	-24%	-14	15µM*
Cc1ccc2c(CN3CCN(Cc4ccccc4)CC3)cc(=O)oc2c1C	-1%	-31%	?	18%	-74*	18µM*
COc1cc(NS(=O)(=O)c2c(C)oc3c(F)c(F)c(F)c(F)c23)cc(OC)c1OC	-3%	-20%	23µM*	-3%	16	18µM*
CCOC(=O)CC(C)(C)/C(C)=N/Nc1ccc([N+](=O)[O-])cc1[N+](=O)[O-]	-13%	-14%	?	-3%	10	15µM*
CCOC(=O)c1c(-c2ccc(C)cc2)csc1NC(=O)C1CCCO1 (stereo not given)	-15%	-31%	?	-1%	7	26µM*
CCc1ccc(N=Nc2ccc(O)c3[nH]cnc23)cc1	-14%	-41%	?	5%	-3	23µM*
CC(C)c1ccc(NC(=O)c2cc3c(=O)oc4ccccc4c3s2)cc1	nt	0%	-1%	2%	nt	-15%
O=C(O)CCC(=O)N1CCc2cc(S(=O)(=O)NCc3ccc(Cl)cc3)ccc21	9%	2%	-2%	2%	13	14%
O=C(Nc1cccc(F)c1)c1ccccc1	-2%	-5%	-29%	-24%	-12	0%
CCOC(=O)CSc1nc2ccccc2n1CC(=O)N1CCN(c2ccccc2)CC1	-1%	-21%	-2%	?	0	-6%
CCc1ccccc1NC(=O)CN1C(=O)CCn2nc(-c3cccn3C)cc21	nt	-5%	1%	0%	nt	-2%
Cc1nc2c(-c3ccccc3)c(C)nn2c(C)c1CCC(=O)N1CCN(c2ccccc2)CC1	nt	-1%	-3%	-1%	nt	?
COc1cc2c(cc1OC)CN(CC(=O)Nc1ccc(C)cc1)CC2	0%	-9%	-29%	9%	0	-23%
COc1ccc(C2CC(c3cccs3)=NN2C(=O)CCl)cc1OC (stereo not given)	-1%	7.1µM*	2.6µM*	10µM*	-103*	3.3µM*
COc1ccc(-n2c(=O)/c(=C\c3cccs3)s/c2=C(/C#N)C(=O)NCCN2CCOCC2)cc1	2%	24%	13µM*	6%	-12	?
O=C(CCc1nc(-c2ccccc2F)no1)Nc1ccc(Oc2ccccc2)cc1	-11%	-9%	23µM*	?	20	10µM*
CC1CN(C(=O)C2CC(=O)N(c3ccc(Cl)cc3)C2)CC(C)O1 (stereo not given)	5%	-13%	-25%	-17%	-10	-9%
COc1ccc(NC(=O)/C=C/c2ccccc2[N+](=O)[O-])c(OC)c1	-4%	1%	?	0%	-13	?
C=CCOc1c(Cl)cc(CNc2ccc(N(C)C)cc2)cc1OC	21%	-65%	6.5µM*	?	0	6.5µM*
c1ccc(-c2cc3ncc4c(n3n2)-c2ccccc2OC4)cc1	nt	-17%	-12%	-24%	nt	-23%
N#Cc1ccsc1NC(=O)CN1CCN(c2ccccc2O)CC1	1%	7%	10%	6%	12	7%
CCCN(C(=O)Cc1coc2cc(OC)ccc12)C1CCS(=O)(=O)C1 (stereo not given)	-1%	2%	-1%	-2%	-16	-3%
CC1(C)Cc2ccccc2-c2nnc(-c3ccco3)n21	-3%	5%	-16%	-13%	-7	-13%
SMILES	ASM inhibitor	HepG2 viability	DT40 TDP1 CPT	TGFb inhibitor	IL-1B inflam inh	DT40 TDP1 no CPT
CCOCCCN(Cc1ccco1)C(=O)c1cc2c(s1)-c1c(C)cccc1OC2	nt	-13%	?	?	nt	23µM*
O=C(Nc1nnc(COc2ccccc2F)s1)Nc1ccccc1F	-1%	-20%	?	?	-10	21µM*
C=CCN1C(=O)C(CC(=O)Nc2ccc(OCC)cc2)N(Cc2ccccn2)C1=S (stereo not given)	0%	-45%	-7%	-4%	-15	?
CN(Cc1ccccc1)C(=O)c1ccc(NC(=O)Cc2ccc(NC(=O)C3CCCN(C(=O)CCc4ccccc4)C3)cc2)cc1 (stereo not given)	0%	-25%	10µM*	-40%	27	15µM*
Cc1ccc(Cn2c(=O)c3ccccc3n3c(SCC(=O)N4CCCCC4C)nnc23)cc1 (stereo not given)	67%	-2%	18µM*	3%	0	16µM*
COc1ccc(-n2cc(-c3ccc(C)cc3)[n+]3c2SCC3)cc1	-1%	-30%	1.5µM*	-18%	-94*	1.3µM*
COc1ccccc1-c1nc(SCC(=O)N(C)c2ccccc2)c2c(=O)n(C)c(=O)n(C)c2n1	2%	-28%	?	-14%	22	?
Cc1cccn2c(=O)c3cc(C(=O)NCCc4ccc(S(N)(=O)=O)cc4)n(C)c3nc12	nt	-11%	?	0%	nt	?
C/C(=N\NC(=O)c1ccc(Cl)cc1)c1ccccn1	2%	-24%	0.58µM*	2µM*	-92*	0.52µM*
C[C@]12c3[nH]c4ccccc4c3CCN1C(=O)C(CC(=O)NCc1ccco1)C[C@@H]2C(=O)N1CCCCC1 (stereo not given in full)	4%	-27%	?	-16%	-6	?
CCOc1ccc(S(=O)(=O)Nc2ccc(C(=O)NNC(=O)c3ccncc3)cc2)cc1	0%	19%	-21%	-8%	13	-2%
CN(Cc1ccc(Cl)cc1)C(C(=O)NC1CCCCC1)c1cc2ccccc2o1 (stereo not given)	nt	-14%	-107%	?	-1	?
Cc1ccccc1/C=N/Nc1ccnc2cc(Cl)ccc12	nt	-103%	10µM*	10µM*	-103*	?
COc1ccc(C(C(=O)NCc2ccccc2)n2c(-c3ccncc3)nc3ccccc32)cc1 (stereo not given)	nt	nt	?	nt	-9	?
COc1ccccc1NC(=O)c1ccc(C(=O)Nc2ccccc2OC)nc1	6%	-2%	4.6µM*	5%	24	?
